hNpr1 antagonist: human Npr1 receptor antagonism | P16066 | HEK293 hNpr1 GloSensor cGMP, ANP-stimulated luminescence | Potency, µM (top dose mostly 46.3 µM), for the others: at the top dose activity change, negative = inhibition, most hits filed as inhibitors | 76,000 compounds, 1.6% hits; calls by dose curve; further: on the % scale 0 is the no-effect control and ±100 the full control effect; nearly all actives have a fitted effect of over 60% in size
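Compound pre-incubated 30 min at room temperature on GloSensor-loaded HEK293 cells stably carrying hNpr1 and the pGS-40F cGMP biosensor. Stimulation uses hNppA at 0.1 nM final; luminescence is taken at baseline and 20 min post-agonist.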
HEK293 tox: HEK 293 cell cytotoxicity; HEK 293 viability, ATP luminescence (CellTiter-Glo), 48-72 h; AID 1345083; Potency, µM (highest dose often 115 µM), without a hit: at the top dose activity change, negative = cytotoxicity, most hits filed as inhibitors; 94,000 compounds, 6.6% hits; further: on the % scale 0 is the no-effect control and ±100 the full control effect; nearly all actives have a fitted effect of over 60% in size
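HEK 293 cells seeded at 250 cells/well were exposed to compound for 48 or 72 hr at 37 degree Celsius. Viability taken as ATP content by CellTiter-Glo luminescence.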
Luciferase inh: inhibitors of firefly (Photinus pyralis) luciferase. purified P. pyralis luciferase, luminescence, biochemical. Potency, µM (highest dose often 115 µM), hits mostly inhibitors. 76,000 compounds, 2.5% hits. AID 1347043; further: on the % scale 0 is the no-effect control and ±100 the full control effect; nearly all actives have a fitted effect of over 65% in size
Target sequence (P08659 whole entry, looked up): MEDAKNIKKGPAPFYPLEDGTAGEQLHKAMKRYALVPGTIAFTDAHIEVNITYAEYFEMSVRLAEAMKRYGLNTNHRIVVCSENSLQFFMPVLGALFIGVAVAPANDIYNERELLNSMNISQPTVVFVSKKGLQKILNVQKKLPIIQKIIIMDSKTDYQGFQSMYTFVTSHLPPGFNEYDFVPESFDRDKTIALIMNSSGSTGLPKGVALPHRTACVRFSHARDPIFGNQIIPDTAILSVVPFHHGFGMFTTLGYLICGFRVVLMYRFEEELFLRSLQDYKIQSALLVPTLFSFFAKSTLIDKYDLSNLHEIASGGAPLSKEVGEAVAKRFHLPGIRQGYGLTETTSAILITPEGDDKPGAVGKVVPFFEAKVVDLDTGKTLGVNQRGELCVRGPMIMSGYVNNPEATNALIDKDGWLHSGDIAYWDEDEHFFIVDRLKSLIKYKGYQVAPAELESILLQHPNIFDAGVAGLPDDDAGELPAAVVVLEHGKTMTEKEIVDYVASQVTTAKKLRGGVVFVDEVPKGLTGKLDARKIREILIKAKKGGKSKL
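FLuc 10nM, D-luciferin 10uM, ATP 10uM, Mg acetate 10mM, Tris acetate pH 7.5, Tween/BSA; cpd qHTS; enzyme added last; CCD luminescence.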
3T3 cytotox: kills NIH 3T3 cells. 94,000 compounds, 4.3% hits. NIH 3T3 viability, CellTiter-Glo ATP luminescence, 48-72 h. Potency, µM (series often up to 96.7 µM), for inactives: top-dose activity change, negative = cytotoxicity, usual class: inhibitors; further: on the % scale 0 is the no-effect control and ±100 the full control effect; nearly all actives have a fitted effect of over 55% in size
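Cytotoxicity was measured by CellTiter-Glo ATP luminescence after 48 or 72 h compound exposure at 37 °C. Mouse NIH 3T3 fibroblasts were seeded at 400 cells/well and dosed by 23 nL pin transfer.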
NPR1 antag cnf: confirmation of human Npr1 natriuretic peptide receptor antagonists; HEK293 hNpr1 cGMP GloSensor luminescence, ANP-stimulated; 1,400 compounds, 76% hits; Potency, µM (highest dose often 57.6 µM), for inactives: at the highest dose activity change, negative = inhibition, hits mostly inhibitors; shares compounds with hNpr1 antagonist; AID 1347044; calls by dose curve; further: nearly all actives have a fitted effect of over 70% in size
NPR2 antag: hNpr2 antagonism, selectivity versus Npr1; 1,400 compounds, 67% hits; AID 1347046; shares compounds with hNpr1 antagonist; Potency, µM (titrated, usually from 57.6 µM), for the others: at the highest dose activity change, negative = inhibition, actives largely listed as inhibitors; HEK293 hNpr2 GloSensor cGMP luminescence, CNP-stimulated; calls by dose curve; further: nearly all actives have a fitted effect of over 70% in size
FLuc counter: inhibits firefly luciferase, false Npr1 antagonist flag; Potency, µM (doses to about 57.6 µM), for inactives: at the top dose activity change, negative = inhibition, hits mostly inhibitors; 1,400 compounds, 0.7% hits; shares compounds with hNpr1 antagonist; purified FLuc enzyme, luminescence, Km substrate; further: 0% is about no effect
GloSensor ctrl: control cell line activity, Npr1 antagonist counter-screen; Potency, µM (titrated, usually from 57.6 µM), inactives show at the top dose activity change, negative = inhibition, hits mostly inhibitors; 1,400 compounds, 69% hits; HEK293 GloSensor cGMP, SNP-stimulated, luminescence; AID 1347051; shares compounds with hNpr1 antagonist; calls by dose curve; further: on the % scale 0 is the no-effect control and ±100 the full control effect; nearly all actives have a fitted effect of over 70% in size
* = called active by the depositor; [ ] = remark or other dose. Hits are enriched below; roughly 11% of the tested compounds scored in any of these assays. Unless noted, the call rests on the fitted dose curve; in most records, active means well fitted curve in the direction sought with a large enough effect; inconclusive means small, poorly fitted or top-dose-only effect, or another doubt; inactive means no such curve, though single readings can be large; an effect the other way counts as inactive or inconclusive. Potency means the concentration at half of the fitted maximal effect.

How did COCc1cc(NCCSCc2ccccc2C)ncn1 do in these assays?
hNpr1 antagonist: 11.2µM*; HEK293 tox: inconclusive; Luciferase inh: inactive; 3T3 cytotox: inconclusive; NPR1 antag cnf: 21.7µM*; NPR2 antag: 19.3µM*; FLuc counter: 1.9%; GloSensor ctrl: 15.3µM*

Results for CC(C)CCNC(=O)c1cnc2c(c1)N([S+](=O)([O-])c1cccnc1)CCC2 ?
hNpr1 antagonist: 0.0%[70.6 µM]; HEK293 tox: 0.3%[172 µM]; Luciferase inh: inactive; 3T3 cytotox: inconclusive

What do the screens show for `Cc1cc(OCCN2CCOCC2)c(C)c2c1CC[C@@H]([C@H](C)C(=O)N1CCCCC1)C2`?
hNpr1 antagonist: 17.8µM*; HEK293 tox: 20µM*; Luciferase inh: inactive; 3T3 cytotox: inconclusive; NPR1 antag cnf: 39.6µM*; NPR2 antag: 35.3µM*; FLuc counter: 1.6%[86.2 µM]; GloSensor ctrl: inconclusive

What do the screens show for `Cc1nn2c(c1-c1ccccc1Oc1ccccc1)N(CC1CC1)CCC2`?
hNpr1 antagonist: inconclusive; HEK293 tox: 28.2µM*; Luciferase inh: inactive; 3T3 cytotox: 31.6µM*; NPR1 antag cnf: 39.6µM*; NPR2 antag: 35.3µM*; FLuc counter: -11.0%[86.2 µM]; GloSensor ctrl: 39.6µM*

How did O=[S+]([O-])(c1cccs1)N1CC(Oc2ccc(F)c(F)c2)C1 do in these assays?
HEK293 tox: -16.5%; 3T3 cytotox: -22.2%

Results for COc1ccc(-n2nc(C)c([C@@H]3C=C[C@@H](NS(=O)(=O)c4cccs4)C3)c2C)cc1 ?
hNpr1 antagonist: inconclusive; HEK293 tox: inconclusive; Luciferase inh: inactive; 3T3 cytotox: inconclusive; NPR1 antag cnf: inconclusive; NPR2 antag: inconclusive; FLuc counter: -4.1%[86.2 µM]; GloSensor ctrl: 35.3µM*

How did COc1ccc(CCNC(=O)c2nc3sccn3c2-c2ccc(F)cc2)cc1 do in these assays?
HEK293 tox: inactive; 3T3 cytotox: -7.3%[138 µM]

Results for C=CCN(CC=C)Cc1c(C(=O)N2CCN(C3CCCCC3)CC2)nc2ccccn12 ?
hNpr1 antagonist: 13.5%; HEK293 tox: inconclusive; Luciferase inh: inactive; 3T3 cytotox: -20.4%

What do the screens show for `CC1=NS(=O)(=O)N(C)C=C1C(=O)OCc1nc(-c2ccccc2)oc1C`?
hNpr1 antagonist: 10µM*; HEK293 tox: inconclusive; Luciferase inh: inactive; 3T3 cytotox: inconclusive; NPR1 antag cnf: 12.2µM*; NPR2 antag: 13.7µM*; FLuc counter: 4.9%; GloSensor ctrl: 10.9µM*

How did O=C(C1CCCN1C(=O)c1cccc(Cl)c1)N1CCCC(c2nc3ncccc3[nH]2)C1 (stereo unspecified) do in these assays?
HEK293 tox: inactive; 3T3 cytotox: -13.6%

What do the screens show for `Cc1nn2c(c1-c1ccccc1Oc1ccccc1)N(C(=O)Cc1ccc(O)cc1)CCC2`?
hNpr1 antagonist: 20µM*; HEK293 tox: 89.1µM*; Luciferase inh: inactive; 3T3 cytotox: 79.4µM*; NPR1 antag cnf: 35.3µM*; NPR2 antag: 28µM*; FLuc counter: 0.7%[86.2 µM]; GloSensor ctrl: inconclusive

Results for COc1ccc(OC)c(NC(=O)Cn2c(-c3ccccc3)nc(C)c(CCO)c2=O)c1 ?
hNpr1 antagonist: -10.8%; HEK293 tox: inconclusive; Luciferase inh: inactive; 3T3 cytotox: -22.4%

Source: PubChem
